According to PubChem BioAssay (NCATS):
Records with an inconclusive call do not appear. The source made the active and inactive calls. Unless noted, the call rests on the fitted dose curve.

Experiments:
[1] = qHTS assay for small molecule antagonists of peroxisome proliferator-activated receptor delta signaling (AID 588535; active means well fitted inhibition curve with a large enough effect in the signal ratio, with a control signal flat, not every such curve was filed as active; the % refers to the signal ratio;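 on max response: cells co-treated with a PPAR-delta agonist as stimulator during compound exposure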); settings: HEK293T PPARd-UAS-bla, beta-lactamase FRET ratio, 18 h; 460 nm channel
Outline: (§1)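 HEK293T PPAR-delta-UAS-bla cells, 4000/well, 2% charcoal/dextran FBS; 5 h 37 C; cpd titration; 18 h 37 C; CCF4 2 h RT; FI 460/530 nm; Hill fit → IC50, efficacy.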

[2] = target: Peroxisome proliferator-activated receptor delta (Homo sapiens) (UniProt Q03181); assay: as above; settings: HEK293T PPARd-UAS-bla, beta-lactamase FRET ratio, 18 h; series mostly up to 76.7 µM
Outline: as §1

[3] = target: Vitamin D3 receptor (Homo sapiens) (UniProt P11473); assay: qHTS assay for small molecule antagonists of vitamin D receptor signaling (AID 588541); settings: HEK293T VDR-UAS-bla, beta-lactamase ratio, antagonist mode; series mostly up to 76.7 µM;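 further: receptor activated by calcitriol during compound treatment; on the % scale 0 is the no-effect control and ±100 the full control effect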
Outline: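 Antagonist-mode beta-lactamase reporter assay: HEK293T VDR-UAS-bla cells were exposed to titrated compound alongside 1-alpha,25-dihydroxyvitamin D3 at 3 nM final for 16 h. Values were normalized to the 50 nM agonist control and DMSO basal, with IC50 and efficacy from Hill equation fits.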

[4] = target: Bile acid receptor (Homo sapiens) (UniProt Q96RI1); assay: qHTS assay for small molecule antagonists of farnesoid X receptor signaling (AID 588526); settings: HEK293T FXR-UAS-bla, beta-lactamase ratio, antagonist mode; series mostly up to 76.7 µM; further: on the % scale 0 is the no-effect control and ±100 the full control effect
Outline: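 Beta-lactamase reporter antagonist mode: HEK293T FXR-UAS-bla cells, titrated compound, CDCA stimulation, 16 h 37 C, CCF4 dye 2 h RT. Data normalized to CDCA 50 uM and DMSO; Hill-fit IC50.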

[5] = target: Glucocorticoid receptor (Homo sapiens) (UniProt P04150); assay: qHTS assay for small molecule agonists of glucocorticoid receptor signaling (AID 588532; active means well fitted curve in the direction sought with a large enough effect in the signal ratio, with a control signal flat; the % refers to the signal ratio;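 further: 100% = dexamethasone at 0.1 µM and 0% = DMSO only wells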); settings: HeLa MMTV-bla, beta-lactamase ratio, agonist, 18 h; stronger effect = higher value; percent of dexamethasone control, DMSO zero
Outline: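 Using MMTV-bla HeLa cells in medium with 1% stripped FBS and 25 mM HEPES, compounds were titrated and incubated overnight-length (18 h). Beta-lactamase cleavage of CCF4 was quantified by dual-emission fluorescence.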

[6] = target: Glucocorticoid receptor (Homo sapiens) (UniProt P04150); assay: qHTS assay for small molecule antagonists of glucocorticoid receptor signaling (AID 588533; active means well fitted inhibition curve with a large enough effect in the signal ratio, with a control signal flat, not every such curve was filed as active; the % refers to the signal ratio;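 further: cells stimulated with 2 nM dexamethasone as agonist; on the % scale 0 is the no-effect control and ±100 the full control effect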); settings: HeLa MMTV-bla, GRE beta-lactamase ratio, antagonist mode, 18 h; series mostly up to 76.8 µM
Outline: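 Antagonist-mode qHTS: compound titrations added to GRE-bla HeLa cells, then dexamethasone 2 nM final; 18 h, 37 C. CCF4 FRET fluorescence normalized to dexamethasone and DMSO; IC50 from Hill fit.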

[7] = target: Peroxisome proliferator-activated receptor gamma (Homo sapiens) (UniProt P37231); assay: qHTS assay for small molecule agonists of peroxisome proliferator-activated receptor gamma signaling (AID 588536; active means well fitted curve in the direction sought with a large enough effect in the signal ratio, with a control signal flat, not every such curve was filed as active; the % refers to the signal ratio;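 further: 0% = DMSO basal wells and 100% = rosiglitazone at 2 µM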); settings: HEK293 PPARg-UAS-bla, beta-lactamase ratio, 16 h, percent of rosiglitazone response, DMSO as zero; series mostly up to 76.7 µM
Outline: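 GeneBLAzer PPAR-gamma-UAS-bla HEK293 cells in 1% charcoal/dextran-treated FBS medium were treated 16 h at 37 C with compounds. Beta-lactamase activity was read by CCF4 ratio (460/530 nm). Response was normalized to 2 uM rosiglitazone (100%) and DMSO, then Hill-fitted for EC50 and efficacy.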

[8] = target: Peroxisome proliferator-activated receptor gamma (Homo sapiens) (UniProt P37231); assay: qHTS assay for small molecule antagonists of peroxisome proliferator-activated receptor gamma signaling (AID 588537; active means well fitted inhibition curve with a large enough effect in the signal ratio, with a control signal flat, not every such curve was filed as active; the % refers to the signal ratio;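 further: reporter cells co-stimulated with 50 nM rosiglitazone agonist during compound treatment; % of control where 0% means no effect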); settings: HEK293 PPARg-UAS-bla, beta-lactamase ratio, antagonist mode; series mostly up to 76.8 µM
Outline: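 Antagonist mode, beta-lactamase reporter in HEK293; charcoal/dextran FBS 1%; 3000 cells/well, 37 C 6-6.5 h; cpd titration + rosiglitazone 50 nM final, 16 h 37 C; CCF4, 2 h RT; 460/530 nm; Hill fit → IC50, efficacy.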

[9] = target: Androgen receptor (Homo sapiens) (UniProt P10275); assay: qHTS assay for small molecule agonists of androgen receptor signaling (AID 588515; active means well fitted curve in the direction sought with a large enough effect in the signal ratio, with a control signal flat; the % refers to the signal ratio; further: on the % scale 0 is the no-effect control and ±100 the full control effect); settings: AR-UAS-bla HEK293, beta-lactamase ratio, agonist 16 h; stronger effect = higher value
Outline: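 EC50 and efficacy came from Hill fits of titrations (up to 92 uM) normalized to 30 nM R1881 as 100% and DMSO as 0%. Compound exposure was 16 h at 37 C on AR-UAS-bla HEK293 cells, with a 405/460/530 nm CCF4 fluorescence read.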

[10] = target: Androgen receptor (Homo sapiens) (UniProt P10275); assay: qHTS assay for small molecule antagonists of androgen receptor signaling (AID 588516; active means well fitted curve in the direction sought with a large enough effect in the signal ratio, with a control signal flat, not every such curve was filed as active; the % refers to the signal ratio; further: on the % scale 0 is the no-effect control and ±100 the full control effect); settings: AR-UAS-bla HEK293, beta-lactamase ratio, antagonist mode, 16 h; series mostly up to 76.8 µM
Outline: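 HEK293 AR-UAS-bla cells, 10% dialyzed FBS medium; cpd titration + R1881 10 nM final, 16 h 37 C; CCF4 2 h RT; FRET ratio; IC50/efficacy via Hill fit.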

Sequence of Vitamin D3 receptor (Homo sapiens) (P11473 whole entry, looked up): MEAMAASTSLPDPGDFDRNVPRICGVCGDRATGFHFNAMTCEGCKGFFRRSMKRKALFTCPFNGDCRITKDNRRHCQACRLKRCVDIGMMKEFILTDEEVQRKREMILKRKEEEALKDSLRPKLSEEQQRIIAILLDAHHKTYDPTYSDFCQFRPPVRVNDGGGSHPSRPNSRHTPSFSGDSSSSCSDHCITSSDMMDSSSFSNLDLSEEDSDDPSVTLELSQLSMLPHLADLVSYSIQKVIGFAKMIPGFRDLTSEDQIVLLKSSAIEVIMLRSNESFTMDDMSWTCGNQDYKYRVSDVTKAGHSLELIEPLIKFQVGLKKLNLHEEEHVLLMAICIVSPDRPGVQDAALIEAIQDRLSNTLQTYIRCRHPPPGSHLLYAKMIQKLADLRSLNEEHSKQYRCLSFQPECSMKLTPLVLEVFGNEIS
Sequence of Glucocorticoid receptor (Homo sapiens) (P04150 whole entry, looked up): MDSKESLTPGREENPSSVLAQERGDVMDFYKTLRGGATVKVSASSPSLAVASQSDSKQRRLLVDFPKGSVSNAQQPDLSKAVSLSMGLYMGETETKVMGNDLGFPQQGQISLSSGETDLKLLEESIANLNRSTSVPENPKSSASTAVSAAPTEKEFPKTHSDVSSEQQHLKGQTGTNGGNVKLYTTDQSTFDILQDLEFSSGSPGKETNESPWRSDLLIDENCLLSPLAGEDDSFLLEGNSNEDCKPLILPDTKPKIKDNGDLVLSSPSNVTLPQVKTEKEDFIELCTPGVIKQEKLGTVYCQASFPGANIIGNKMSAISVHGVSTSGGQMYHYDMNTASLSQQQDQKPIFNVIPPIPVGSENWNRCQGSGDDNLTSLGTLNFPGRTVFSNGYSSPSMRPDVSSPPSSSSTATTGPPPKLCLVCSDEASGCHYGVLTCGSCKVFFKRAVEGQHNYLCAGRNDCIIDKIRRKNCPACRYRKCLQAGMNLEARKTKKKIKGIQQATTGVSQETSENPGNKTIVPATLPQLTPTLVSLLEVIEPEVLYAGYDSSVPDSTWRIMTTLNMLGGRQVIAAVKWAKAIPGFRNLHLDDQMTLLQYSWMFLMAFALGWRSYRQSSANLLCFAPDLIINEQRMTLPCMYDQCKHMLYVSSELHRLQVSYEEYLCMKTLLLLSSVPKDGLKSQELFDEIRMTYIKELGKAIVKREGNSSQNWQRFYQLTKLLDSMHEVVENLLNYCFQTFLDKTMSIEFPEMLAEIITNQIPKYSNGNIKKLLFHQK
Sequence of Peroxisome proliferator-activated receptor gamma (Homo sapiens) (P37231 whole entry, looked up): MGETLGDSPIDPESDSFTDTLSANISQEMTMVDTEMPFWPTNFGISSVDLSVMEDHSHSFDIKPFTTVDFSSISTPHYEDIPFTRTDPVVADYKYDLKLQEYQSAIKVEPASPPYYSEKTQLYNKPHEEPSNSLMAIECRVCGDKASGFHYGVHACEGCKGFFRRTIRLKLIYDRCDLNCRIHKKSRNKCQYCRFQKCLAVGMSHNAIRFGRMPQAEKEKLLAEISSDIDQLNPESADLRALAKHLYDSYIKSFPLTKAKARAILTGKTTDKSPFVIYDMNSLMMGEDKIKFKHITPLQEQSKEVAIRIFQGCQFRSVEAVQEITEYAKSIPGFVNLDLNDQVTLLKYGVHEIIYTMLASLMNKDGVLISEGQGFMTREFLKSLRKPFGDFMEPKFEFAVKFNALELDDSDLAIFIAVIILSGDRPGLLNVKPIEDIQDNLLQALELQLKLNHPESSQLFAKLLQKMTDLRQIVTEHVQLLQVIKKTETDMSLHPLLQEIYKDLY
Sequence of Peroxisome proliferator-activated receptor delta (Homo sapiens) (Q03181 whole entry, looked up): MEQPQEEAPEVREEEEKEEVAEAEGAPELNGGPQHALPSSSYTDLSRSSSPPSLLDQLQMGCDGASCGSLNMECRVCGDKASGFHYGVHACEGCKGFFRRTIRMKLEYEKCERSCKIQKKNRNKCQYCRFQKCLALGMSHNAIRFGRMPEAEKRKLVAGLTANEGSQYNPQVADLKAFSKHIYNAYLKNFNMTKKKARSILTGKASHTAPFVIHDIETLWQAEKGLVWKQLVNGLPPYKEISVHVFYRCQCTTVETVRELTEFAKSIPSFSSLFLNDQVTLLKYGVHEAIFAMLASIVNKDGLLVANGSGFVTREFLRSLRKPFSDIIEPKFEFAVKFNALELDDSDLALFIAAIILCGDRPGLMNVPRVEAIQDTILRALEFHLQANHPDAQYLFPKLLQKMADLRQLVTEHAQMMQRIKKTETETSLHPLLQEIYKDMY
Sequence of Androgen receptor (Homo sapiens) (P10275 whole entry, looked up): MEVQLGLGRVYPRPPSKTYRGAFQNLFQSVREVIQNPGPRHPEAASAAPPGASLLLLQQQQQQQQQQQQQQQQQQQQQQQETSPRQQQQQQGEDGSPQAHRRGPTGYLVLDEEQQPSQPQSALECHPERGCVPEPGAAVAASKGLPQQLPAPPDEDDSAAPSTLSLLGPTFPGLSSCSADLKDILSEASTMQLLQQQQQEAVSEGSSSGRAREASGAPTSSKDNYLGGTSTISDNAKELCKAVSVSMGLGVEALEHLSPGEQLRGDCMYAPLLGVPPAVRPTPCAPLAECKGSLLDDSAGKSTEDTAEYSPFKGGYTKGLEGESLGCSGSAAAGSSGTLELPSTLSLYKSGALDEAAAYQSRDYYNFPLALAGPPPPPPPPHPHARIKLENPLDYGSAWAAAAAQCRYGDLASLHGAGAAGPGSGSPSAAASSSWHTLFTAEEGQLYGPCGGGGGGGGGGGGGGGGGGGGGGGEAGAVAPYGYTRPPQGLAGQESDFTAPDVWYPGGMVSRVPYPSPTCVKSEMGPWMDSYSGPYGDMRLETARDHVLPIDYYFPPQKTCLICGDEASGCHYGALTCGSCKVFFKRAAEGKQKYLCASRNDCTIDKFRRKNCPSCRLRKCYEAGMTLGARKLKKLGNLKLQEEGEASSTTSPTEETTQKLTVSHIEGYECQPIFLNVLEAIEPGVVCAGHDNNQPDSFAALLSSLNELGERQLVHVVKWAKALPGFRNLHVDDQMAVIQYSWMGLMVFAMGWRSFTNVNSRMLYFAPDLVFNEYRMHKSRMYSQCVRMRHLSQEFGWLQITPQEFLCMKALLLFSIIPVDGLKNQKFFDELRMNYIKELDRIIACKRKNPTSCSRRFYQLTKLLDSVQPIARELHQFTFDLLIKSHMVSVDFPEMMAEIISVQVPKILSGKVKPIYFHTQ
Sequence of Bile acid receptor (Homo sapiens) (Q96RI1 whole entry, looked up): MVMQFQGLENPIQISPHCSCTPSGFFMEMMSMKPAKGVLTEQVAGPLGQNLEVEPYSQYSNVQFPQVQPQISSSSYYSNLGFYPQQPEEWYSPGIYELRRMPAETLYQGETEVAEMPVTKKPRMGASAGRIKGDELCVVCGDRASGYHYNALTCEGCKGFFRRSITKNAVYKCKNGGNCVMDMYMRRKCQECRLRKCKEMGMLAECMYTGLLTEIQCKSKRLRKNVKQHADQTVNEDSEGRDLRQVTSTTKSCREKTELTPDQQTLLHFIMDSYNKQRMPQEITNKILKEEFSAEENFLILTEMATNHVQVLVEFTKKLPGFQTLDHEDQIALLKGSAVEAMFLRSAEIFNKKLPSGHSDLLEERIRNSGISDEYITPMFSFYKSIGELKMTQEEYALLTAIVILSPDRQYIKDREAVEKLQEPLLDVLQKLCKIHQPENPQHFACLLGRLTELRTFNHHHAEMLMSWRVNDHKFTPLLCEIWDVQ

| Compound | max response [1] [%] | outcome [2] | outcome [3] | outcome [4] | activation [5] | outcome [6] | outcome [7] | outcome [8] | activation [9] | outcome [10] |
| --- | --- | --- | --- | --- | --- | --- | --- | --- | --- | --- |
| O=C(/C=C/C=C/c1ccc2c(c1)OCO2)N1CCCCC1 | -63.1 | inactive | inactive | – | – | – | – | – | – | – |
| C=C1C[C@]23C[C@@]1(O)CC[C@H]2[C@@]12C=C[C@H](O)[C@@](C)(C(=O)O1)[C@H]2[C@@H]3C(=O)O | 8.68 | inactive | inactive | inactive | -5.06% (inactive) | inactive | inactive | inactive | – | – |
| COc1ccc(CCC(=O)c2c(O)cc(O[C@@H]3O[C@H](CO)[C@@H](O)[C@H](O)[C@H]3O[C@@H]3O[C@@H](C)[C@H](O)[C@@H](O)[C@H]3O)cc2O)cc1O | – | – | inactive | – | -0.542% (inactive) | inactive | inactive | – | 12.1% (inactive) | inactive |
